Data published in PubChem BioAssay (EPA / NIEHS).
Calls of active or inactive are those of the source. Rule for the calls: active = hit-call score of the fitted dose curve at least 0.9, where 1 is the maximum; inactive = score below 0.9.

How the values were obtained:
[1] = ATG_GRE_CIS: Attagene CIS-FACTORIAL HepG2 Assay for human Glucocorticoid Response Elements (GRE) (AID 2282947); conditions: HepG2 GRE cis-reporter, Attagene multiplex mRNA; actives raise or lower the signal
Outline: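 Fluorescence intensity of reporter-specific cDNA fragments, separated by capillary electrophoresis, provides the signal. Constructs carry cis-regulating promoters in transiently transfected HepG2 liver cells; 24 h incubation; fitting is bidirectional against DMSO.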

[2] = ATG_ISRE_CIS: Attagene CIS-FACTORIAL HepG2 Assay for human Interferon Regulatory Factor 1 (IRF1) binding to an Interferon-Stimulated Response Element (ISRE) (AID 2282948); conditions: HepG2 ISRE cis-reporter (Attagene), mRNA transcription readout; actives raise or lower the signal
Outline: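 Signal reflects induction or loss of ISRE-linked reporter mRNA in transiently transfected HepG2 cells after a 24 h treatment, detected by fluorescent RT-PCR fragments on capillary electrophoresis and normalised to DMSO.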

[3] = ATG_M_32_CIS: Attagene CIS-FACTORIAL HepG2 Assay for M32 Transcription Factor (Internal Marker) (AID 2282949); conditions: HepG2 Attagene cis-factorial M32 reporter, mRNA; actives raise or lower the signal;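 note: background control marker of the multiplexed CIS panel rather than a real target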
Outline: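 HepG2 human liver cells transiently transfected with cis-promoter-driven multiple reporter transcription units, dosed 24 h. Reporter mRNA quantified by RT-PCR, FAM-labelled primer extension, HpaI digest and capillary electrophoresis; bidirectional fit versus DMSO baseline.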

[4] = ATG_M_06_CIS: Attagene CIS-FACTORIAL HepG2 Assay for M06 Transcription Factor (Internal Marker) (AID 2282950); conditions: HepG2 Attagene CIS-FACTORIAL M06 internal marker reporter; actives raise or lower the signal
Outline: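 Terse: HepG2, transient MRTU transfection (FuGene 6), 24 h dosing; total RNA, oligo(dT) RT, PCR, FAM label, HpaI cut, capillary electrophoresis; bidirectional fit vs DMSO baseline; background-control endpoint.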

[5] = target: Hypoxia-inducible factor 1-alpha (Homo sapiens) (UniProt Q16665); experiment: ATG_HIF1a_CIS: Attagene CIS-FACTORIAL HepG2 Assay for human Hypoxia Inducible Factor 1 (HIF1A) (AID 2282951); conditions: HepG2 Attagene cis-factorial HIF1a reporter transcription; actives raise or lower the signal
Chain of Hypoxia-inducible factor 1-alpha (Homo sapiens) (Q16665 whole entry, looked up): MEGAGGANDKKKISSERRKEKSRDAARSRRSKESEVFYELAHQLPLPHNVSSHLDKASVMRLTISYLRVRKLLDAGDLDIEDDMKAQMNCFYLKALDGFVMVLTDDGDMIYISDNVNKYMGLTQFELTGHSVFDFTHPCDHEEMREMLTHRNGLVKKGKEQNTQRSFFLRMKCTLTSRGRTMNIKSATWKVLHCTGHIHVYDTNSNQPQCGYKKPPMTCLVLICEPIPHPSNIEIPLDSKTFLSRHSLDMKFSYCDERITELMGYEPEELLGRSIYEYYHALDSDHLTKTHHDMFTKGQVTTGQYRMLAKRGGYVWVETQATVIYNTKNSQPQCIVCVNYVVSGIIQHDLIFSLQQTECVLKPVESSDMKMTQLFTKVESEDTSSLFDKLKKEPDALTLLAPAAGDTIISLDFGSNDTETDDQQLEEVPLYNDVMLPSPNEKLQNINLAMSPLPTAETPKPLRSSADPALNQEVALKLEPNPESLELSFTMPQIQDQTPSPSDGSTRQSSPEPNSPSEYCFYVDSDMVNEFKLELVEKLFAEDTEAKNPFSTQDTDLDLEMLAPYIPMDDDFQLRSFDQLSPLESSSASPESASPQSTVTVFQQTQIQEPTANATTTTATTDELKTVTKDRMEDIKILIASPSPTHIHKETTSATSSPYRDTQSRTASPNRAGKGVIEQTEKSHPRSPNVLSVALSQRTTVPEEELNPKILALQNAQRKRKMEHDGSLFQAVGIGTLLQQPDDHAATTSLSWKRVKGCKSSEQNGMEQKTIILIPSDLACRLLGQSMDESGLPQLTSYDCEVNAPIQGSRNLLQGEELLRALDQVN
Outline: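 RT-PCR/capillary electrophoresis fluorescence readout of reporter transcripts from endogenous-TF-driven cis elements in transfected HepG2 cells, 24 h exposure; activity fitted in both directions against DMSO controls.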

[6] = target: Hepatocyte nuclear factor 6 (Homo sapiens) (UniProt Q9UBC0); experiment: ATG_HNF6_CIS: Attagene CIS-FACTORIAL HepG2 Assay for human Hepatocyte Nuclear Factor 6 (HNF6) (AID 2282952); conditions: HepG2 Attagene cis-factorial HNF6 reporter transcription; actives raise or lower the signal
Chain of Hepatocyte nuclear factor 6 (Homo sapiens) (Q9UBC0 whole entry, looked up, the tested form may be a part): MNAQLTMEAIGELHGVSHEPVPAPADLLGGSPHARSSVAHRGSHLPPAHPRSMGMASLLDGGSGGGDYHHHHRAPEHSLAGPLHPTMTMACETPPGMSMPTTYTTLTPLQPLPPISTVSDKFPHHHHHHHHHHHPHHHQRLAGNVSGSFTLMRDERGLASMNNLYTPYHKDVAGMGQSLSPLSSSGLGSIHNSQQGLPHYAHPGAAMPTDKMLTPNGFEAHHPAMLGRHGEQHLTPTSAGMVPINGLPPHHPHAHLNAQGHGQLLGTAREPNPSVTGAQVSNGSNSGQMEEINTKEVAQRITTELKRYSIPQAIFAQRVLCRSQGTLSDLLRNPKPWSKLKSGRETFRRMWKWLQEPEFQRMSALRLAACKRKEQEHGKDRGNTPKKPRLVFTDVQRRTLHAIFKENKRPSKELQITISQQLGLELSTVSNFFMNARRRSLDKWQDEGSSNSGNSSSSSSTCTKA
Outline: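 Readout: fluorescent reporter-transcript fragments resolved by capillary electrophoresis after RT-PCR, reflecting endogenous factor activity in transfected HepG2. Exposure 24 h. Gain or loss of signal fitted bidirectionally against DMSO.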

[7] = target: Heat shock factor protein 1 (Homo sapiens) (UniProt Q00613); experiment: ATG_HSE_CIS: Attagene CIS-FACTORIAL HepG2 Assay for human Heat Shock Transcription Factor 1 (HSE) (AID 2282953); conditions: HepG2 HSE cis-reporter, Attagene RNA transcription; actives raise or lower the signal
Chain of Heat shock factor protein 1 (Homo sapiens) (Q00613 whole entry, looked up, the tested form may be a part): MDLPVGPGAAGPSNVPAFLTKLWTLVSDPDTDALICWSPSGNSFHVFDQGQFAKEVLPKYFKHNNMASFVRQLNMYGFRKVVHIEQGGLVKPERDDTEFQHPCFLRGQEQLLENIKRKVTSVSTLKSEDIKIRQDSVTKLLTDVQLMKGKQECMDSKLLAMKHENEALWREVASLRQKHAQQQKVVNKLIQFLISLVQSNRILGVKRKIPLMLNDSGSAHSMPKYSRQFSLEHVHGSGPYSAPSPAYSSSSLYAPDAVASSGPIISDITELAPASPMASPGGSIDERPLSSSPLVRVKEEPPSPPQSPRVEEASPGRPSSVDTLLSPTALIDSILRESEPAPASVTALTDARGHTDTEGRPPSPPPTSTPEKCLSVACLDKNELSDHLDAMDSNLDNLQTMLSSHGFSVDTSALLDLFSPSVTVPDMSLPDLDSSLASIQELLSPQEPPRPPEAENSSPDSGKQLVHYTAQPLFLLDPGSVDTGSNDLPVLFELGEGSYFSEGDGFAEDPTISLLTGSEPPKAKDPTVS
Outline: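 Read-out: fluorescence of reporter-specific RT-PCR fragments separated by capillary electrophoresis. HepG2 carrying transfected cis-element reporter units; 24 h dosing; activity fitted in both directions relative to DMSO baseline.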

[8] = ATG_MRE_CIS: Attagene CIS-FACTORIAL HepG2 Assay for human Metal Responsive Element (MRE) (AID 2282954); conditions: HepG2 MRE cis-reporter transcription, Attagene multiplex; actives raise or lower the signal
Outline: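 Measured here is mRNA induction from an MRE cis-element reporter in HepG2 after 24 h, quantified by fluorescence of labelled RT-PCR products on capillary electrophoresis; gain- and loss-of-signal fits use DMSO as baseline.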

[9] = ATG_PBREM_CIS: Attagene CIS-FACTORIAL HepG2 Assay for human Phenobarbital-responsive Enhancer Module (PBREM) (AID 2282955); conditions: HepG2 PBREM cis-reporter, Attagene multiplexed transcription; actives raise or lower the signal
Outline: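 Reporter mRNA read by RT-PCR, 6-FAM primer extension, HpaI digestion and capillary electrophoresis. Transfected HepG2 cells, 24 h compound exposure. Gain or loss of signal fitted bidirectionally relative to DMSO baseline.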

Measured: AC50

O=C1CCc2ccccc2O1
not listed: [9]
inactive: all other assays above

COc1ccc(O)cc1
not listed: [9]
inactive: all other assays above

CCCCC[Si](OCC)(OCC)OCC
not listed: [9]
inactive: all other assays above

CCCCCCCCC=O
inactive: all assays above

COc1nc(C)nc(N)n1
not listed: [9]
inactive: all other assays above

CC(C)(CO)[N+](=O)[O-]
inactive: all assays above

CCC(C)(O)CCC=C(C)C (stereo unspecified)
not listed: [9]
inactive: all other assays above

OCCOCCOCCOCCO
active: [7] 57.2 µM
not listed: [9]
inactive: all other assays above

O=C(O)c1cn(-c2ccc(F)cc2)c2cc(N3CCNCC3)c(F)cc2c1=O
not listed: [9]
inactive: all other assays above

CCCCCCCCC
inactive: all assays above

C=CC(=O)OCCOCCOCC
not listed: [9]
inactive: all other assays above

CCCCCCC#CC(=O)OC
inactive: all assays above

COc1ccc(Nc2ccccc2)c(C)c1
active: [8] 128 µM
not listed: [9]
inactive: all other assays above

[Ca+2]
not listed: [9]
inactive: all other assays above

CC(C)Oc1ccccc1O
not listed: [9]
inactive: all other assays above

COc1cc(C=O)ccc1OC(=O)C(C)C
not listed: [9]
inactive: all other assays above

CCCCCCCCCCCCOCCO
active: [2] 20.4 µM | [8] 52.1 µM
not listed: [9]
inactive: all other assays above

CCCCCCCCCCCCCOS(=O)(=O)O
not listed: [9]
inactive: all other assays above

CC1(C)[C@H]2CC[C@]1(C)[C@H](O)C2
inactive: all assays above

CCC(=O)OCc1ccccc1
not listed: [9]
inactive: all other assays above

NC(=O)Nc1ccc(Cl)cc1
inactive: all assays above

C/C=C(\C)C(=O)OCc1ccccc1
not listed: [9]
inactive: all other assays above

CCOC(=S)SSC(=S)OCC
active: [7] 157 µM
not listed: [9]
inactive: all other assays above

CC(c1cc2ccccc2s1)N(O)C(N)=O (stereo unspecified)
not listed: [9]
inactive: all other assays above

C=C(C)C(=O)O
not listed: [9]
inactive: all other assays above

OC[C@H]1O[C@H](O[C@]2(CCl)O[C@H](CCl)[C@@H](O)[C@@H]2O)[C@H](O)[C@@H](O)[C@H]1Cl
not listed: [9]
inactive: all other assays above

CCCCCCCCCC=O
active: [5] 19.8 µM
not listed: [9]
inactive: all other assays above

NC(=O)NC1NC(=O)NC1=O (stereo unspecified)
not listed: [9]
inactive: all other assays above

O=C(O)CCSCCC(=O)O
not listed: [9]
inactive: all other assays above

CCO[Si](CCCS)(OCC)OCC
active: [5] 28.4 µM
not listed: [9]
inactive: all other assays above

COC(=O)OC
inactive: all assays above

Cc1cccc(C)c1[N+](=O)[O-]
not listed: [9]
inactive: all other assays above

CCC(C)CCCC(C)(C)O (stereo unspecified)
not listed: [7] | [9]
inactive: all other assays above

CCCCC(CC)COCCC#N (stereo unspecified)
inactive: all assays above

O=C(Cl)c1cccc(C(=O)Cl)c1
inactive: all assays above

CCCCCC=CCC(=O)OC
not listed: [5] | [9]
inactive: all other assays above

COc1ccnc(CS(=O)c2nc3cc(OC(F)F)ccc3[nH]2)c1OC (stereo unspecified)
inactive: all assays above

O=[N+]([O-])c1ccc(Nc2ccc(Nc3ccccc3)c(S(=O)(=O)O)c2)c([N+](=O)[O-])c1
active: [8] 100 µM
not listed: [7]
inactive: all other assays above

CCCCc1ccc(N)cc1
inactive: all assays above

C=C[C@@H](C)CCC=C(C)C
not listed: [7] | [9]
inactive: all other assays above

OC1OC[C@@H](O)[C@H](O)[C@H]1O (stereo partly specified)
not listed: [7]
inactive: all other assays above

C=CC(C)(CCC=C(C)C)OC=O (stereo unspecified)
not listed: [7]
inactive: all other assays above

O=C1CCCCCCCCCCOCCCCO1
active: [5] 179 µM | [8] 180 µM
not listed: [7]
inactive: all other assays above

CCC/C=C/C=O
not listed: [7]
inactive: all other assays above

COC(=O)Cc1cccc2ccccc12
inactive: all assays above

COCCCOc1ccnc(CS(=O)c2nc3ccccc3[nH]2)c1C (stereo unspecified)
active: [7] 152 µM | [8] 106 µM
inactive: all other assays above

CCCCOCCOCCSC#N
not listed: [7]
inactive: all other assays above

CN(C)C(=N)N=C(N)N
not listed: [7]
inactive: all other assays above

CC(C)(C)NC(N)=O
inactive: all assays above

CCCCN
not listed: [7]
inactive: all other assays above

Nc1cccc(S(=O)(=O)c2cccc(N)c2)c1
not listed: [7]
inactive: all other assays above

CC(C)(C)c1n[nH]c(=S)n(N)c1=O
not listed: [7]
inactive: all other assays above

CC(C=O)Cc1ccc(C(C)C)cc1 (stereo unspecified)
inactive: all assays above

O=[N+]([O-])c1ccc(C=Cc2ccc([N+](=O)[O-])cc2S(=O)(=O)O)c(S(=O)(=O)O)c1
not listed: [7]
inactive: all other assays above

CC(C)CCCCCCCOC(=O)c1ccc(C(=O)OCCCCCCCC(C)C)c(C(=O)OCCCCCCCC(C)C)c1
inactive: all assays above

CCCCCCCCCCC(CO)CCCCCCCC (stereo unspecified)
inactive: all assays above

COCCOCCOCCOCCOCCO
inactive: all assays above
